The values that follow come from ChEMBL document CHEMBL3988442, “University of Dundee, Small-Polar-MMV Screening Library” (2021).

The whole screen tested about 48,000 compounds, of which about 13,000 (27%) showed an effect of 50% or more. This is one part of the list.

The experiment has as its system Wolbachia pipientis. The experiment can be described thus: Anti-Wolbachia Cell-Based Screen. Also noted: scale not given: in the data most compounds retested in dose-response had high values. The note with it: 5 µM. Type of experiment: functional.
As for `COCC1CC2(CCN(Cc3cccnc3)CC2)CN1c1ncccn1.O=C(O)C(F)(F)F.O=C(O)C(F)(F)F.O=C(O)C(F)(F)F` (configuration not stated), the “Percent Effect” value is listed as -11.87%.
The figure for `CC(C)c1nc(-c2cc(C(=O)O)c3ccccn23)cs1` is 13.08%.
With `O=C(NCc1ccc2c(c1)OCO2)[C@H]1C=CCN1c1ncccn1`, the “Percent Effect” value is given as 120.2%.
As for `O=c1c2sccc2ncn1Cc1cc(C2CC2)[nH]n1`, the “Percent Effect” value is 88.09%.
With `CSc1nccc(NCC2CNCCO2)n1` (configuration not stated), the “Percent Effect” value is recorded as 3.575%.
The figure for `CC(C)(C)[S+]([O-])CCNC(=O)c1ccc(Cl)c2cccnc12` (configuration not stated) is -0.5335%; for `O=C(O)C(F)(F)F.O=C1NC2(CCN(C(=O)c3ccccc3)CC2)CC1c1cccnc1` (configuration not stated) it is -9.682%.
The figure for `CCc1cc(C(=O)N2CCCn3nc(CCC(=O)O)cc3C2)cs1` is -7.139%.
The figure for `CCO[C@H]1CC[C@H]2[C@H]1OCCN2CCOCc1ccccc1.O=C(O)C(F)(F)F` is -37.65%; for `Cc1ocnc1C(=O)N1CC[C@@H](O)[C@@H](O)[C@H](N2CCC(F)(F)CC2)C1` it is 120%.
`CN(C)C(=O)N1CCN(C(=O)c2cccc(Cl)c2)CC2(CNC(=O)C2)C1` (configuration not stated): the “Percent Effect” value is -8.821%.
For the compound `CC1CN(CC(=O)NC2CCCC2)CCN1c1ccc2nncn2n1` (configuration not stated), the “Percent Effect” value was found to be 1.075%.
The figure for `COc1c(CNC2CCN(C(=O)C(C)C)CC2)c(C(C)C)nn1C` is 121.5%.
The figure for `CCN(C(=O)c1nc2c(s1)CCCN2c1ccc(C)nn1)C(C)C` is 87.32%; for `Cc1cc2c(cc1C(=O)N1CC[C@H](CO)[C@@H](O)C1)OCCO2` it is -2.803%.
Then `COCCNc1ccc(CC2CCCN(C3CCOCC3)C2)nn1` (configuration not stated), with 121.9%; and `CCc1ncncc1C(=O)NCCNC(=O)c1ccc(C)c(F)c1`, with 24%; and `CC(=O)N1CCCC1c1cccc(Oc2ccccc2F)n1` (configuration not stated), with 150.9%.
For the compound `COCC1COCCC12CCN(S(=O)(=O)c1cccnc1)CC2.O=C(O)C(F)(F)F` (configuration not stated), the “Percent Effect” value worked out at 117.9%.
The figure for `FC(F)(F)c1nnc2n1CCN(c1nc(C3CC3)ns1)C2` is 7.167%; for `CC(C)=Cc1c(-c2ccccc2)ncn1CCS(C)(=O)=O` it is -13.72%; for `CCCOCCN1CCc2[nH]c(-c3ccc(OC)cc3)nc2C1` it is 0.5641%.
As for `CNC(=O)C1CCCN(C(=O)c2ccccc2-n2cc(CN)cn2)C1` (configuration not stated), the “Percent Effect” value was 111.9%.
Regarding `CCC1CN(C(=O)c2ccc(O)c(C)c2)CCN1C(C)C` (configuration not stated), the “Percent Effect” value is recorded as -1.675%.
For the compound `COCCOc1ccc(CNC2CCc3ncnn3C2)cc1OC` (configuration not stated), the “Percent Effect” value was found to be 100.1999%.
Then `CC(C)Nc1ncnc2c1CCN(C(=O)[C@H]1CCCO1)CC2`, with 89.47%; and `CC1CCN(C(=O)CSCc2nc(C3CC3)no2)CC1`, with 2%; and `CN(CCc1nc(-c2cccc(Cl)c2)no1)CCn1cccn1`, with 14.68%.
For the compound `CCN1C(=O)C2(CCOCC2)c2cc(NC(=O)c3cc(C)n[nH]3)ccc21`, the “Percent Effect” value is recorded as -4.188%.
The figure for `CCOCCN1CCN(CCc2nc3ccccc3c(=O)[nH]2)CC1` is -16.1%; for `CN(CCCc1nccn1C)C(=O)C1CCN(C(=O)C2CCC2)CC1` it is 9.591%.
Turning to `Cc1ccc(S(=O)(=O)N2CC(C)Oc3ncccc32)c(F)c1` (configuration not stated), the “Percent Effect” value is listed as -7.297%.
For the compound `O=C(O)C(F)(F)F.O=C(c1ccco1)N1CCOCC2(CCN(C3CCOCC3)C2)C1` (configuration not stated), the “Percent Effect” value was 7.241%.
For `CCNc1cc2c(nn1)CCN(C(=O)Cc1c(C)nn(C)c1C)C2`, the “Percent Effect” value is reported as 126.1%.
As to `CC(NCC1CCN(CCO)CC1)c1cccnc1` (configuration not stated), the “Percent Effect” value is reported as -1.701%.
As for `O=C(O)c1cc(-n2cc3c(n2)CCC3)cc(S(=O)(=O)NC2CCCC2)c1`, the “Percent Effect” value is -14.64%.
As for `COc1cc(C(=O)N2CCCC(CNS(C)(=O)=O)C2)cc(OC)c1C` (configuration not stated), the “Percent Effect” value was 0.06204%.
As to `Cc1cc(=O)c(C(=O)N2CCN(C)c3ccccc3C2)c[nH]1`, the “Percent Effect” value is recorded as 106.1%.
Then `Cc1ccoc1C(=O)N1CCOCC2(CCN(c3ncccn3)C2)C1.O=C(O)C(F)(F)F` (configuration not stated), with 0.2458%; and `Cc1c2c(C(F)F)cc(SCC(=O)O)nc2nn1C`, with 97.91%.
The figure for `Cn1nccc1-c1ncc2c(c1C(=O)O)CCN(Cc1ccncc1)C2.O=C(O)C(F)(F)F.O=C(O)C(F)(F)F` is -6.643%; for `COc1cc(NC(=O)NCc2cc(C)oc2C)cc(OC)c1` it is -2.456%.
Then `O=C(C1CCOC1)N1CCc2ncnc(NC3CCC3)c2CC1` (configuration not stated), with -0.188%; and `OC1(CN2CCCCC2)CCN(c2cccc(C(F)(F)F)n2)C1` (configuration not stated), with 110.2%; and `CNS(=O)(=O)CC1CCCN1c1ccccn1` (configuration not stated), with -17.04%.
Turning to `COCCOC[C@]1(CNCc2cccc(OC)c2)C[C@@H](O)[C@@H](O)C1.Cl`, the “Percent Effect” value is listed as 2.999%.
The figure for `CCS(=O)(=O)N(C)C1CCN(C(=O)c2cc(C)cc(C)c2)CC1` is 4.174%.
Then `COc1cc(C)nc(N2CCN(Cc3nccn3C)CC2)n1`, with 16.21%.
In the case of `Cc1ccc(N2CCCC(N3CCC(CO)CC3)C2=O)cc1` (configuration not stated), the “Percent Effect” value is recorded as -5.905%.
Then `Cn1cc(C(=O)N[C@@H]2CN(Cc3ccc(F)cc3)[C@@H]3CCCO[C@@H]32)cn1.O=C(O)C(F)(F)F`, with -4.433%.
Then `I.c1ccc(OCCNC2=NCCCN2)cc1`, with 111%.
The figure for `CCN(CC)Cc1ccc(C(=O)NC2CCc3cc(Br)ccc32)o1` (configuration not stated) is -2.859%.
